Source: PubChem (National Center for Advancing Translational Sciences (NCATS))
PINK1 expr mod: modulators of PINK1 expression; PINK1 immunofluorescence, high-content cytometry, 24 h; Potency, µM (series often up to 76.6 µM), actives largely listed as activators; 410,000 compounds, 0.2% hits; AID 624263; active = well fitted activation curve with a large enough effect; inconclusive = small, poorly fitted or top-dose-only effect; cell line not stated here; also: nearly all actives have a fitted effect of over 65% in size
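A stable cell line was treated with compounds at 5 concentrations for 24 hours, with CCCP as control. PINK1 levels and mitochondrial localization were measured by immunofluorescence with mitochondrial, cell and nuclear markers after fixation, read by laser-scanning cytometry.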
ClpP mod: qHTS Assay for Activators of ClpP | ATP-dependent Clp protease proteolytic subunit (Bacillus subtilis (strain 168)), P80244 | purified B. subtilis ClpP, FRET peptide cleavage, 20 min | Potency, µM (top dose mostly 57.5 µM) | 340,000 compounds, 1.9% hits | AID 651965, 2013; active = well fitted falling curve with a large enough effect; inconclusive = small, poorly fitted or top-dose-only effect; inactive = no such curve, though single readings can be large or run the other way; also: the source files actives as falling curves though it sought activators and does not explain the sign; nearly all actives have a fitted effect of over 65% in size
Target sequence (P80244 whole entry, looked up): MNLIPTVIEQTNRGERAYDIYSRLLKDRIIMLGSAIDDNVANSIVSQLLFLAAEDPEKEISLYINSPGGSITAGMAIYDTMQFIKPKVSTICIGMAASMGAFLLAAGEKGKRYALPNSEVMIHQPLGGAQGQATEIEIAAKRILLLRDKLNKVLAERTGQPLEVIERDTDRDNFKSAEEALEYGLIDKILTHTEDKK
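Purified B. subtilis ClpP, 10 microg/mL final in Tris/HCl pH8 with KCl, BSA, glycerol and Tween-20, cleaved an Abz/nitrotyrosine-quenched decapeptide. Fluorescence (ex 320, em 430) was read at 0 and 20 min at room temperature. Delta was normalized to 5.8 microM ADEP and DMSO/no-enzyme controls.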
VP16 counter: inhibits Gal4-VP16 luciferase reporter, ROR gamma counter-screen. Drosophila S2 Gal4-VP16 UAS-luciferase, luminescence, 20 h. 310,000 compounds, 3.5% hits. AID 2546. Potency, µM (titrated, usually from 53.6 µM), usual class: inhibitors;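 also: Gal4-VP16 expression switched on by copper sulfate through the metallothionein promoter; nearly all actives have a fitted effect of over 50% in size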
RORg inh: ROR gamma (mouse) transcription inhibition. 310,000 compounds, 5.4% hits. AID 2551. Drosophila S2 Gal4-RORgamma UAS-luciferase reporter, 20 h. Potency, µM (doses to about 53.6 µM), usual class: inhibitors. P51450; also: nearly all actives have a fitted effect of over 60% in size
Target sequence (P51450 whole entry, looked up, the tested form may be a part): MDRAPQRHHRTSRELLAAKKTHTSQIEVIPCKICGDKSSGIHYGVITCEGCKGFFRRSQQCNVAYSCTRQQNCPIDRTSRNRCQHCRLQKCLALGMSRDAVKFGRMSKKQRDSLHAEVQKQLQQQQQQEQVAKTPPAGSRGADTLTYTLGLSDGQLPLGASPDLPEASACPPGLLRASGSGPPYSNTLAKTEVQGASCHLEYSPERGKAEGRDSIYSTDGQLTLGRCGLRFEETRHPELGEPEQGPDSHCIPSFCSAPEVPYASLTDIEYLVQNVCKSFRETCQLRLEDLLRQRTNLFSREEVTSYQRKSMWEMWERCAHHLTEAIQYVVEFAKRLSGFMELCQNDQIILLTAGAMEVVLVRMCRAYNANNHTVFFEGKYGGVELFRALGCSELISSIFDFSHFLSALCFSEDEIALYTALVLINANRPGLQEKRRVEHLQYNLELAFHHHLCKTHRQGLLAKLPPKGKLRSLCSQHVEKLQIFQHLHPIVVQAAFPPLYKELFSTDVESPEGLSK
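Drosophila S2 cells stably expressing Gal4-DBD/mouse RORγ fusion under metallothionein promoter plus UAS-luciferase; compound 1 h, then 700 uM CuSO4 induction for 20 h at ambient temperature; inhibition read as reduced luminescence.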
Sfp inh: blocks B. subtilis Sfp PPTase activity. Q9F4F7. 310,000 compounds, 3.5% hits. Biochemical Sfp PPTase activity, qHTS. AID 1490. Potency, µM, usual class: inhibitors;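 also: the enzyme is Sfp with the accession as filed and its product quenches rhodamine fluorescence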
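Fluorescence-quenching assay with 15 nM Sfp, 5 uM rhodamine-CoA and 12.5 uM BHQ-2-labelled ybbR peptide in pH 7.6 Hepes/MgCl2 buffer. Enzyme was pre-incubated with compound for 15 min at room temperature. Rate was taken from the 30-min fluorescence change (525/598 nm).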
Epigenetic reg: epigenetic control regulation, reporter derepression | murine LDR cells, GFP reporter derepression, 30 h | Potency, µM (titrated, usually from 53.9 µM), most hits filed as activators | 280,000 compounds, 0.2% hits | AID 1865; also: nearly all actives have a fitted effect of over 60% in size
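Murine LDR cells bearing a silenced CMV-driven GFP reporter were exposed to compound for 30 h at 37 C. After PBS washes, GFP-positive cells (20-120 um objects) counted by laser-scanning microplate cytometry.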
A number is an active result. Only some compounds are listed: those with a hit (about 8.1% of all), similar ones and a draw of the others. Unless noted, calls follow the shape of the dose curve; as a rule, active = well fitted curve in the direction sought with a large enough effect; inconclusive = small, poorly fitted or top-dose-only effect, or another doubt; inactive = no such curve, though single readings can be large; an effect the other way counts as inactive or inconclusive.

COc1ccc(NC(=O)c2oc3ccccc3c2NC(=O)c2cc3ccccc3o2)c(OC)c1 was read as PINK1 expr mod inactive, ClpP mod inconclusive and Epigenetic reg inactive.
CCOc1ccc(-c2c(C)nn3c(C)c(C(=O)NCC(C)c4ccccc4)cnc23)cc1OCC (stereo not drawn) was read as PINK1 expr mod inactive, ClpP mod inactive and Epigenetic reg inactive.
Screening O=C(/C=C/c1ccco1)NCc1ccc2c(c1)OCO2 returned PINK1 expr mod inactive, ClpP mod inactive, VP16 counter inactive, RORg inh inactive, Sfp inh inconclusive and Epigenetic reg inactive.
Cn1c2ccccc2c(=O)c2ccc(C#Cc3ccccn3)cc21 was read as PINK1 expr mod inactive, ClpP mod inactive, VP16 counter 15.8µM, RORg inh 11.2µM and Sfp inh inactive.
`Cc1cc(C)cc(OCC(=O)N(Cc2ccc(N(C)C)cc2)C2CCS(=O)(=O)C2)c1` (stereo not drawn) gave PINK1 expr mod inactive, ClpP mod 22µM, VP16 counter inactive, RORg inh inactive, Sfp inh inactive and Epigenetic reg inactive.
`COc1cccc(CNC(=O)c2cc(-c3ccc(Cl)s3)nc3ccccc23)c1` gave PINK1 expr mod inactive, ClpP mod 3.2µM and Epigenetic reg inactive.
`CC(=O)Nc1cccc(NC(=S)Nc2cccc(Cl)c2Cl)c1` gave PINK1 expr mod inactive, ClpP mod inactive, VP16 counter inactive, RORg inh inactive, Sfp inh 31.6µM and Epigenetic reg inactive.
`O=C(CSc1nc(=O)n(Cc2ccncc2)c2c1CCC2)Nc1ccccc1` gave PINK1 expr mod inactive, ClpP mod inactive and Epigenetic reg inactive.
Screening CC1CCCN(S(=O)(=O)c2ccc(C(=O)Nc3nnc(C4CC4)o3)cc2)C1 (stereo not drawn) returned PINK1 expr mod inactive, ClpP mod inactive, VP16 counter 1µM, RORg inh 0.22µM and Sfp inh inactive.
For O=C(C[N+]12CN3CN(CN(C3)C1)C2)c1ccc(O)c(O)c1 the results were PINK1 expr mod inactive and ClpP mod inactive.
`Cc1ccc(NC(=O)CCNC(=O)c2ccccc2Cl)cc1S(=O)(=O)N1CCCCCC1` gave PINK1 expr mod inactive and ClpP mod inactive.
For Cc1ccc(NC(CC(=O)c2ccccc2)C(=O)O)cc1Cl (stereo not drawn) the results were PINK1 expr mod inactive, ClpP mod inactive, VP16 counter inactive, RORg inh inactive, Sfp inh inconclusive and Epigenetic reg inactive.
`O=C(CNC(=O)c1cc2c(n(-c3ccccc3)c1=O)CCCC2=O)c1ccccc1` gave PINK1 expr mod inactive, ClpP mod 28.2µM, VP16 counter inactive, RORg inh inactive and Sfp inh inactive.
CCc1ccc2c(c1)-c1ccccc1S(=O)(=O)N2CC(=O)N1CCCCC1 was read as PINK1 expr mod inactive, ClpP mod inactive and Epigenetic reg inactive.
CCOC(=O)C1CCN(c2c(C(=O)c3ccc(OCC)cc3)cnc3ccc(OC)cc23)CC1 was read as PINK1 expr mod inactive, ClpP mod inactive and Epigenetic reg inactive.
O=C(c1cc(-c2ccccc2Cl)on1)N1CCCC1 was read as PINK1 expr mod inactive, VP16 counter inconclusive, RORg inh 13µM and Sfp inh inactive.
`C/C(=N\NC(=S)NCCc1ccccc1)c1cccs1` gave PINK1 expr mod inactive, ClpP mod inactive, VP16 counter 1.41µM, RORg inh 4.47µM, Sfp inh inactive and Epigenetic reg inactive.
`CNC(=S)NC1CC2CCC(C1)N2Cc1ccccc1` (stereo not drawn) gave ClpP mod inactive, VP16 counter inactive, RORg inh inactive, Sfp inh inactive and Epigenetic reg inactive.
For Cc1cccc(N2CCN(S(=O)(=O)c3ccc4oc(=O)c5ncn(C)c5c4c3)CC2)c1C the results were PINK1 expr mod inactive, ClpP mod inactive and Epigenetic reg inactive.
Screening CCOC(=O)C1CCCN(C(=O)Cn2sc3nc(C)cc(C)c3c2=O)C1 (stereo not drawn) returned PINK1 expr mod inactive, ClpP mod inconclusive, VP16 counter 1.78µM, RORg inh inconclusive, Sfp inh 1.78µM and Epigenetic reg inactive.
O=C(/C=C\Nc1ccccn1)c1ccc(Cl)cc1 was read as ClpP mod inactive, VP16 counter 10µM, RORg inh 7.08µM, Sfp inh inactive and Epigenetic reg inactive.
Cc1cc(=O)n2nc(N3CCCC3C(=O)Nc3cccc(Cl)c3C)sc2n1 (stereo not drawn) was read as PINK1 expr mod inactive, ClpP mod inactive, VP16 counter inactive, RORg inh 15.8µM and Sfp inh inactive.
`O=C(CN1Cc2ccccc2OC(c2ccccc2F)C1)NC(c1ccccn1)C(F)(F)F` (stereo not drawn) gave PINK1 expr mod inactive.
CC(=O)Nc1ccc(NC(=O)C2CCCN2S(=O)(=O)c2ccc3c(c2)CCCC(=O)N3)cc1 (stereo not drawn) was read as PINK1 expr mod inactive, ClpP mod inactive and Epigenetic reg inactive.
For CC=C1COC(C(=O)NCCOCCO)(C(F)(F)F)C=C1C=C(C)C (stereo not drawn) the results were VP16 counter inactive, RORg inh inactive and Sfp inh inactive.
For Cc1cc(-c2n[nH]c(=S)n2/N=C/c2ccc(C)o2)n[nH]1 the results were PINK1 expr mod inactive, VP16 counter inactive, RORg inh inactive, Sfp inh inactive and Epigenetic reg inactive.
`CCSc1nnc(NC(=O)CSc2nccn2-c2cc(C)cc(C)c2)s1` gave PINK1 expr mod inactive, ClpP mod inactive, VP16 counter inconclusive, RORg inh 14.1µM, Sfp inh inactive and Epigenetic reg inactive.
`COc1cccc(NC(=O)Cn2c(=O)n(-c3ccc(Cl)cc3)c(=O)c3sc4ccccc4c32)c1` gave PINK1 expr mod inactive, ClpP mod 32µM and Epigenetic reg inactive.
